Bioassay records from PubChem.
The entries come from a sample that favours hits as a whole.
ST2 IL33 inh – blocks human ST2 binding to IL-33 | Q01638 | AlphaLISA ST2-Fc/biotin-IL-33 interaction, 1 h | inhibition, % for hits at 17 µM | 2.3% of 78,000 active | AID 1259354; in the data active = inhibition above about 30%
Target sequence (Q01638 whole entry, looked up): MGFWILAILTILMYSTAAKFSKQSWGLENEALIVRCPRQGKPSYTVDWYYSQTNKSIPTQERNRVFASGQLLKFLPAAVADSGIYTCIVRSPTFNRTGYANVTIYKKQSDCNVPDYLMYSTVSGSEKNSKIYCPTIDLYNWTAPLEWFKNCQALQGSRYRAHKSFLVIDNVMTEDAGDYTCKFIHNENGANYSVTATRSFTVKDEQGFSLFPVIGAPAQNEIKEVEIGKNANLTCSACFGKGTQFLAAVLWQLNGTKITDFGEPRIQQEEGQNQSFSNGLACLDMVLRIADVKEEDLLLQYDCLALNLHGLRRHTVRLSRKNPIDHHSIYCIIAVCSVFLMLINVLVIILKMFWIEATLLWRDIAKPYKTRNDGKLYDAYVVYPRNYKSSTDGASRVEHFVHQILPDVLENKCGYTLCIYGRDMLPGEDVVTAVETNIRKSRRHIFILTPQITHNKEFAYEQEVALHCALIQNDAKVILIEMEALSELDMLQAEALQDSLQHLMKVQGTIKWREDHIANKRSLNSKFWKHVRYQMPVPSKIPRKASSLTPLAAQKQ
An asterisk follows results filed as active.

For O=C(O)CCC(=O)Nc1ccc(I)cc1 the results were ST2 IL33 inh inactive.
Screening CC(=O)Oc1ccc2c(=O)c(Oc3ccccc3)c(C)oc2c1OC(C)=O returned ST2 IL33 inh inactive.
For CN(Cc1cc(-c2ccccc2)n[nH]1)Cc1ncccc1C(=O)O the results were ST2 IL33 inh inactive.
For CC(C)c1ccc(NC(=O)CN2C(=O)C3CCCCN3c3ccc(C(=O)N4CCOCC4)cc32)cc1 (stereo not drawn) the results were ST2 IL33 inh inactive.
`O=S(=O)(N=C(Nc1cccc(O)c1)c1ccccc1)c1ccc(Cl)cc1` gave ST2 IL33 inh inactive.
For Cc1ccc(SC(C)C(=O)NCc2cnn3ccccc23)cc1 (stereo not drawn) the results were ST2 IL33 inh inactive.
For COCCNC(=O)CCC1CCN(C(=O)Nc2ccccc2SC)CC1 the results were ST2 IL33 inh inactive.
`COc1cc(/C=C2\C(=O)N(c3ccc(Cl)c(C(=O)O)c3)N=C2C)cc(Br)c1O` gave ST2 IL33 inh 75.0%*.
`COc1ccccc1OCCOc1ccc([N+](=O)[O-])cc1/C=C1/C(=O)N(c2ccccc2)N=C1C` gave ST2 IL33 inh inactive.
COc1ccc(C2CC(=O)C3=C(C2)Nc2ccccc2NC3c2ccc(C)s2)cc1 (stereo not drawn) was read as ST2 IL33 inh 30.0%*.
`C=C(C)Cn1c(CCCNC(=O)COc2ccccc2)nc2ccccc21` gave ST2 IL33 inh inactive.
O=C(Cn1nnc([N+](=O)[O-])n1)c1cccs1 was read as ST2 IL33 inh inactive.
`O=S(=O)(Nc1ccc(F)cc1)N1CCCCC1` gave ST2 IL33 inh inactive.
`O=c1[nH]c2ccc(S(=O)(=O)Nc3cccc(F)c3)cc2s1` gave ST2 IL33 inh inactive.
N#Cc1c(NC(=O)Cn2cc(Br)c([N+](=O)[O-])n2)sc2c1CCC2 was read as ST2 IL33 inh inactive.
For Cc1cc(NC(=O)CN2C(=O)S/C(=C\c3ccccc3)C2=O)no1 the results were ST2 IL33 inh inactive.
Screening CCC(C)NC(=O)c1cn(CC)c2ccc(S(=O)(=O)N3CC(C)CC(C)C3)cc2c1=O (stereo not drawn) returned ST2 IL33 inh inactive.
`O=C(CS(=O)(=O)c1c[nH]c2ccccc12)Nc1ccc(Br)cc1` gave ST2 IL33 inh inactive.
Screening COc1ccc(-c2csc(=Nc3ccccc3)n2CCO)cc1 returned ST2 IL33 inh 38.0%*.
Screening CCN1CCN(C(=O)c2ccc(N3CCC(N4CCCC(OCc5ccccc5)C4)CC3)cc2)CC1 (stereo not drawn) returned ST2 IL33 inh inactive.
For CC(NC(=O)CCC(=O)O)c1ccccc1 (stereo not drawn) the results were ST2 IL33 inh inactive.
For CCc1ccc(CN2CCSCC2)cc1 the results were ST2 IL33 inh inactive.
For CCSc1sc(SC#N)cc1SC#N the results were ST2 IL33 inh 47.0%*.
Screening Cc1ccccc1-n1nc2c(c1NC(=O)c1ccccc1[N+](=O)[O-])CS(=O)C2 (stereo not drawn) returned ST2 IL33 inh inactive.
Screening COc1ccccc1CNc1ccc2c(c1)ncn2C1CCCCC1 returned ST2 IL33 inh 33.0%*.
Cc1ccc(-n2cccc2)cc1[N+](=O)[O-] was read as ST2 IL33 inh 31.0%*.
COc1ccc2nc(NC(=O)c3ccc(Cl)s3)sc2c1 was read as ST2 IL33 inh inactive.
`CCC(=O)N1CCc2cc(Br)cc(S(=O)(=O)CCC(=O)N3CCCC(C)C3)c21` (stereo not drawn) gave ST2 IL33 inh inactive.
For O=C(CSCC(O)Cn1c2ccccc2c2ccccc21)Nc1ccccc1 (stereo not drawn) the results were ST2 IL33 inh inactive.
`O=C(C1CC1)N1CCc2cc(Br)cc(S(=O)(=O)NCc3cccnc3)c21` gave ST2 IL33 inh inactive.
Screening Cc1sc(N=Cc2ccc(Br)cc2)c(C#N)c1C returned ST2 IL33 inh 55.0%*.
`COc1ccc(-c2cc(C[C@H]3CNCC[C@H]3CC(=O)N3CCN(c4ccccc4)CC3)no2)cc1` gave ST2 IL33 inh inactive.
`CNC(=O)c1cc2c(cn1)[nH]c1ccccc12` gave ST2 IL33 inh inactive.
CCOc1ccc(NC(=O)c2cccc([N+](=O)[O-])c2)cc1 was read as ST2 IL33 inh inactive.
Screening Cc1cc(C)n(C(=O)COc2ccccc2)n1 returned ST2 IL33 inh inactive.
CCCCN(CCCC)S(=O)(=O)c1ccc(C(=O)Nc2nnc(-c3ccc(F)cc3)o2)cc1 was read as ST2 IL33 inh inactive.
Screening O=C(COc1ccc(Br)cc1)N1CCCC1 returned ST2 IL33 inh inactive.
For CCOc1ccc2sc(C=NCc3ccco3)c(O)c2c1 the results were ST2 IL33 inh 31.0%*.
`COc1ccc(C2(C(=O)N3CCCC(O)(CO)C3)CC2)cc1` (stereo not drawn) gave ST2 IL33 inh inactive.
CCCCCc1cc(C(=O)O)[nH]c1-c1ccccc1 was read as ST2 IL33 inh inactive.
`COCCNC(=S)N[C@H]1C[C@H]2C(=O)NC[C@@H](CCC(=O)N3CCN(c4ccccn4)CC3)N2C1` gave ST2 IL33 inh inactive.
For O=C(NCCOc1ccccc1F)C12CC3CC(CC(C3)C1)C2 the results were ST2 IL33 inh inactive.
For COCCCN1C(=O)CSc2c(c3ccccc3n2C)C1C(=O)NCCC(C)C (stereo not drawn) the results were ST2 IL33 inh inactive.
Screening C=CCOC(=O)NCc1cnn2ccccc12 returned ST2 IL33 inh 40.0%*.
`O=C1c2sc3nc4n(c(=O)c3c2CCC1Sc1ccccc1)CCCCC4` (stereo not drawn) gave ST2 IL33 inh inactive.
`CC1=NN(c2ccccc2)C(=O)/C1=C/c1ccc(O)c(Br)c1` gave ST2 IL33 inh inactive.
Screening CC12COc3ccccc3C1c1sc(=O)[nH]c1SC2 (stereo not drawn) returned ST2 IL33 inh 32.0%*.
Cc1nc2c(c(N3CCC(Oc4ccccc4C)CC3)n1)CNC2 was read as ST2 IL33 inh inactive.
CCOC(=O)C1C(=O)C=C(c2cccc(OC)c2)CC1c1ccc(OC)c(OC)c1 (stereo not drawn) was read as ST2 IL33 inh inactive.
`Cc1cc(C)c(C(=O)c2ccc(C(=O)N(C)C)cc2)c(C)c1` gave ST2 IL33 inh inactive.
For O=C(O)c1ccc(N=Cc2cc(Br)ccc2O)cc1 the results were ST2 IL33 inh inactive.
COc1ccc(Cc2nc3cc(C)c(C)cc3[nH]c2=O)cc1Br was read as ST2 IL33 inh 31.0%*.
`O=[N+]([O-])c1cc(C=Nc2cccc(I)n2)ccc1Br` gave ST2 IL33 inh inactive.
CCn1cc(C(=O)NC2CCCC2)c(=O)c2cc(S(=O)(=O)N3CCC(C)CC3)ccc21 was read as ST2 IL33 inh inactive.
`CCSC[C@H](N)C(=O)NCc1cnn2ccccc12` gave ST2 IL33 inh inactive.
Screening O=C(Nc1ccccc1)Nc1cccc([N+](=O)[O-])c1 returned ST2 IL33 inh inactive.
Screening CCOC(=O)c1sc(=Nc2ccccc2)n(Cc2ccccc2)c1C returned ST2 IL33 inh inactive.
Screening CCC(=O)Nc1c(C)ccc2nsnc12 returned ST2 IL33 inh inactive.
For CCC(C)NCc1ccccc1-c1cccc(O)c1 (stereo not drawn) the results were ST2 IL33 inh inactive.
